# Data from the supplement of paper PMC6555819.
# Assays:
# Test in all cases: PBM binding z-score (relative to random genomic background probes); higher = stronger binding; sequences stand for … in GC…GCGATTGACAGCGTAGAATGAAGG
# [1] = tested on: FXR:RXRa (NR concentration 270 nM, RXRa partner concentration 90 nM)
# Summary of the method: (§1)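 Antibodies against each partner of ligand-free nuclear receptor dimers (one per run) detected binding on custom Agilent 4×180K protein-binding microarrays after 1 h incubation. The double-stranded probes had 34-nt variable regions carrying direct-repeat seeds, single-nucleotide variants, half-site ablations and random human genomic background sequences. Binding z-scores, from regression-normalized fluorescence, use the random background probes as reference.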
# [2] = tested on: LXRa homodimer (NR concentration 270 nM)
# Summary of the method: as §1
# [3] = tested on: LXRb homodimer (NR concentration 270 nM)
# Summary of the method: as §1
# [4] = tested on: PPARg:RXRa (NR concentration 180 nM, RXRa partner concentration 90 nM)
# Summary of the method: as §1
# [5] = tested on: PPARg:RXRa 270nM:90nM, anti-RXR (NR concentration 270 nM, RXRa partner concentration 90 nM)
# Summary of the method: as §1
# [6] = tested on: PPARg:RXRa 30nM:10nM, anti-RXR (NR concentration 30 nM, RXRa partner concentration 10 nM)
# Summary of the method: as §1
# [7] = tested on: PPARg:RXRa 90nM:30nM, anti-RXR (NR concentration 90 nM, RXRa partner concentration 30 nM)
# Summary of the method: as §1
# [8] = tested on: PPARg:RXRa DBDmut IVT, anti-RXR (DBD mutation: RXRa K156A/R161A, NR concentration 270 nM, RXRa partner concentration 90 nM)
# Summary of the method: as §1
# [9] = tested on: PPARg:RXRa IVT, anti-PPARg (NR concentration 270 nM, RXRa partner concentration 90 nM)
# Summary of the method: as §1
# [10] = tested on: PPARg DBDmut:RXRa IVT, anti-PPARg (DBD mutation: PPARg1 K132A/R137A, NR concentration 270 nM, RXRa partner concentration 90 nM)
# Summary of the method: as §1
# [11] = tested on: PPARg DBDmut IVT, anti-PPARg (DBD mutation: PPARg1 K132A/R137A, NR concentration 270 nM)
# Summary of the method: as §1
# [12] = tested on: PPARg homodimer (NR concentration 180 nM)
# Summary of the method: as §1
# [13] = tested on: PXR:RXRa (NR concentration 270 nM, RXRa partner concentration 90 nM)
# Summary of the method: as §1
# [14] = tested on: PXR homodimer (NR concentration 270 nM)
# Summary of the method: as §1
# [15] = tested on: RARa:RXR (NR concentration 270 nM, RXRa partner concentration 90 nM)
# Summary of the method: as §1
# [16] = tested on: RARa homodimer (NR concentration 270 nM)
# Summary of the method: as §1
# [17] = tested on: RARb:RXRa (NR concentration 270 nM, RXRa partner concentration 90 nM)
# Summary of the method: as §1
# [18] = tested on: RARb homodimer (NR concentration 270 nM)
# Summary of the method: as §1
Sequence,PBM binding z-score [1],PBM binding z-score [2],PBM binding z-score [3],PBM binding z-score [4],PBM binding z-score [5],PBM binding z-score [6],PBM binding z-score [7],PBM binding z-score [8],PBM binding z-score [9],PBM binding z-score [10],PBM binding z-score [11],PBM binding z-score [12],PBM binding z-score [13],PBM binding z-score [14],PBM binding z-score [15],PBM binding z-score [16],PBM binding z-score [17],PBM binding z-score [18]
CAAACTAGGTCACAAAAGGTCAAAGTCGAATGAC,7.02,7.78,3.46,10.1,8.38,6.97,8.43,8.13,8.79,3.52,2.98,6.01,6.68,3.59,7.57,3.85,5.37,5.82
ATCGAAAGGTCCAAGGTGAGTATACCCACCCGAA,0.219,-0.213,0.175,1.01,0.802,0.219,0.627,-0.563,0.666,0.0343,0.185,0.369,0.0935,-0.107,0.511,0.706,1.49,0.938
ACTTACGGGTCTACGAGGTTATAGCACGCGTATA,0.283,0.149,0.121,0.708,0.426,0.256,0.0516,-0.0713,0.458,0.196,0.723,0.507,1.03,0.544,1.28,0.676,0.688,0.753
CCTAGTTGGTCAAGGTCACATACGCTATAGGTAC,3.98,1.97,1.23,3.3,3.43,1.17,2.91,2.23,3.3,1.13,1,3.03,4.1,2.39,4.46,2.55,3.95,4.15
TCGCCTAGGTCATGGGCCAGTATACCACGCGAAC,4.68,0.142,-0.146,3.52,3.4,1.9,2.9,1.88,2.65,0.306,-0.587,1.21,1.7,-0.2,2.97,-0.243,3.97,3.12
CGTCCAAGGTCAATGCTAGATCAGTGAAAGCATT,6.47,0.407,0.497,3.65,4.19,1.52,2.91,3.16,3.17,-0.125,0.742,2.99,3.36,0.745,3.86,1.18,4.94,3.73
AATACAGGGTCATCTTAGGCCAGAGTACGCACAG,7.35,2.36,1.74,6.19,5.79,2.46,4.59,2.7,3.86,1.51,0.721,2.17,5.05,1,4.73,0.742,4.22,3.87
CCTACTGGGCCAAAGGTGATTGATTCCAATGCTC,-0.0621,-0.216,-0.106,8.87,7.96,7.6,8.66,5.69,5.36,0.238,0.204,0.439,0.0253,-0.311,0.327,-0.309,0.815,0.601
GCTAGTTGGTCAGTAAAAGGTGACACACCGGTCG,0.000592,-0.18,-0.568,0.834,1.59,-0.104,1.02,0.643,1.63,-1.22,-1.06,0.86,0.431,-0.523,1.07,0.0812,1.83,2.45
CAAACTAGGTCACAGTGGTCAAAGTCCGTGCGTA,4.01,0.593,-0.0137,8.83,6.97,5.52,7.04,8.5,9.05,2.06,1.68,2.21,2.03,-0.0834,2.51,0.000573,4.08,3.62
TACCCTAGGTCATGGGCCAGTATACCACGCGAAC,5.02,6.35,2.13,4.58,4.25,1.59,3.13,1.55,3.86,1.09,0.696,2.52,2.07,0.812,3.19,0.836,4.11,3.19
CCTTACGGGTCACTGACAGGTTATAGCGTTTGGA,5.14,0.362,0.00055,4.5,4.32,1.5,2.78,2.91,3.67,-0.0392,-0.319,2.56,3.48,0.179,3.97,0.964,3.88,3.34
CGTCAAACTTCAACTAAGGTAACGTAAAGCACGC,0.562,0.473,0.584,0.587,0.064,0.351,0.111,0.0564,0.514,0.469,0.79,0.684,0.396,0.0401,0.922,1.05,0.391,0.665
ATCGAAAGGTCGTGAGGTAAGTATACAGAAAGGC,5.54,0.488,0.774,4.03,4.37,1.57,3.06,0.266,2.1,1.96,0.952,2.1,3.42,0.535,4.43,1.16,3.99,2.76
AGAATGAGGTTAAGTTCAGGGAAACAGAATACAT,4.05,0.441,-0.00698,3.45,3.89,1.62,3.51,3.13,3.33,1.62,0.811,1.08,3.31,1.91,3.03,0.895,3.17,2.6
